Test results as given in the supplement of paper PMC11417369.
The full ranking holds about 25,000 sequences; the median of “ln(normalized median fluorescence intensity)” is about 7.1, and the highest 2% start at about 10. For the sample, the highest values were picked, then their nearest neighbours and some sequences at random.

test system: PfSIP2 AP2 domain 1 (GST-tagged); assay: gcPBM binding intensity (ln(normalized median fluorescence intensity)); higher = stronger DNA binding
How it was run: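 The binding buffer was 1× PBS containing 1% milk, 0.2 mg/ml BSA, 0.5% salmon testes DNA and 0.03% Triton X-100. In it, GST-tagged P. falciparum DNA-binding domains expressed in E. coli were applied for 1 h to an Agilent 4 × 180k array of primer-extended double-stranded 36-bp intergenic genomic probes plus negative controls. Binding intensity, read with Alexa488 anti-GST antibody and a 488 nm scan, is the highest Masliner-normalised natural-log median intensity across replicate spots of either probe orientation.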

Row | Sequence | gcPBM binding intensity (ln)
1 | CATGTATTTTATATTACACACTAATATTATATATAT [CACACA_site1508] | 7.51
2 | ACACATGTATTTGGTGCATGTTGTTAAAAAAATATT [TGCATGCA_site795] | 10.8
3 | TTATCAATAAAATGCACACACTGTAATATTATTAAA [CACACA_site6055] | 7.18
4 | TGTATATGTGAAGCAAGGGATGCGGCAGACATAACA [CACACA_negctrl_site1339] | 7.07
5 | TATATTTTATATATGGTGCAACTTTTATTTAAATAA | 10.6
6 | TTTTATGTTTATGTGGTGCATGTTTTGAAGAAAATA [GTGCAC_site9616] | 10.3
7 | TTTTTTTTTTTTTTTGTGCACAATTATTTCAATTTT [GTGCAC_site9884] | 8.88
8 | AAAAAAAAAAAAAACACACAGAACAATATATAAATA [CACACA_site982] | 7.11
9 | ATGCACTCATTGTGCACACGCATATTACGAAAAGAA [CACACA_site2638] | 10.2
10 | TCTTTCCTTATTAAAACACACAAATACATTATTTAA [CACACA_site2147] | 7.13
11 | TTTTGTTATTTTTTAGTGCATATAAAGGTTGTTAAG | 8.64
12 | ATATATTTATAATAGGTGCATATGTTTTATTTTTCC [GTGCAC_site9849] | 10.2
13 | ACCTTTAATATATACACACACATAAAAAAAATATAT [CACACA_site1843] | 7.83
14 | AAAAGTAACAAAGCTACACACATTTAAATAAACATA [CACACA_site1421] | 6.94
15 | ATTATATATATATTATGTACATATATTGAAGTGGAT [XGTACX_site5916] | 7.56
16 | AAATAAATAAATATACGTACATATATATAATATATA [XGTACX_site5124] | 7.23
17 | TATACAAGTATATAGGTGCATATATAAGTATATATT [GTGCAC_site9994] | 10.3
18 | TTATAGCCTGTGAAGAGTACATTTTTATTTTTTATT [XGTACX_site4105] | 6.85
19 | TATTATTTTTCATATGCATGCAAAAATAAAAAAATA [TGCATGCA_site350] | 7.05
20 | TAAAAAAAAACATGTGCACACGTTTTATCTACATAA [CACACA_site2336] | 8.79
21 | TAATTATGCAGACACACACACACACCCAACTAAAAA [CACACA_site2569] | 7.27
22 | TGATTATTATAATTTAGTACATAATATTTTATATAA [XGTACX_site6125] | 7.07
23 | TTATATTTATATTTATGTACATATTTTGTGTGAAAA [XGTACX_site2367] | 7.27

Row | Sequence | gcPBM binding intensity (ln)
24 | AATGTGATAATATACACACACGCATATATATATATA [CACACA_site323] | 9.89
25 | TTTAAAAAATAATATTGTACTATTCTCCCAATTTCT [XGTACX_site7079] | 6.57
26 | ATTATCAATATGAAGGTGCATTTAAATAATATTTAC | 10.7
27 | TTTTTTTTTAATAAAATTATAATAAATATGAAATTA [XGTACX_negctrl_site369] | 6.67
28 | GGTATATATTCTATCACACATATTTCCATGAAAATA [CACACA_site4728] | 7.29
29 | GAAAAATATATTCTGGTGCATGAATAAAATCATAAA | 10.2
30 | GTCTATATATTTTAGGTGCAACGTAAATGTAAAAAT | 10.7
31 | GAATTATAAATTATAGTGCATAAAATTATGGCATAA [GTGCAC_site9938] | 8.52
32 | CAATATATTATATGGGTGCAAACCACATATAAATAA | 10.9
33 | TACAGATACGGACACACACACACACCCAGACAAAAA [CACACA_site4432] | 7.54
34 | TATTGTTACTTTATATGTACTAATTAAACATATACA [XGTACX_site6363] | 7.24
35 | ACGAAAAGATATATATGTACATATATTAAAAAAAAA [XGTACX_site1517] | 7.01
36 | ATAGGACCTATGTGCCCATGGGTACATTAAAAAAAA [CACACA_negctrl_site1465] | 6.83
37 | TATACCAATGAATGAGTGCAAAGAAGATAAGGAAAA | 8.58
38 | TAATATATAACGTGCACACACACATTTACGTATGAA [CACACA_site1832] | 9.88
39 | ACAAAATTTACAAAATGTACAAAATATACAAAATAT [XGTACX_site6465] | 6.99
40 | ATATAAAGTATGTTAGTGCACTTTTTTTTTTTTTTT [GTGCAC_site9419] | 11.2
41 | TAATATAAAGGAAAAGAAAAGAAAAGAATATACAAT [CACACA_negctrl_site1369] | 6.69
42 | CCTAATTTTATTAGGGTGCATTTTTAGTTAAATATA | 11.2
43 | ATATGAAGTTATATAGTGCACATGTACAACCAAATC [GTGCAC_site9974] | 10.4
44 | TGAACTCACGAGCACACACACACATATATATATATA [CACACA_site8248] | 9.18
45 | AGTACAGACATAGACACACACACACCCATAAAAAAA [CACACA_site1515] | 7.24
46 | TGAGTATATATAAATACACACCAAATGTTAATATAT [CACACA_site5022] | 6.8

Row | Sequence | gcPBM binding intensity (ln)
47 | AAAATACATGGACACACACACACACCGATATATATA [CACACA_site5885] | 7.4
48 | GCCAATAAAGATGTGGTGCATTATATATATATATAT | 10.6
49 | GCATTATTATATATTTGTACATATTTTTTTTTAAAA [XGTACX_site5436] | 7.3
50 | TTTTTTTTTTTTTTGGTGCACATAGAAATTCTAAAA [GTGCAC_site9809] | 11.3
51 | CCTTAAAATAAGATATGTACGCAAAGGAAAACAAAG [XGTACX_site6057] | 7.62
52 | GTATATGAGAAAAAAAGTACATGCACAAAATGTATA [XGTACX_site6441] | 7.42
53 | AATAATAATAAAAAGGTGCTGAAATATTTTTATTAT [GTGCAC_site9763] | 8.38
54 | AAAATAAAAAATTAATGTACTTAGAATTGTCACTAA [XGTACX_site1346] | 6.79
55 | AAAAAAAATTTAATTGCACACAGGAAAATATAATTT [CACACA_site3810] | 7.01
56 | AAAACCTAAAAGTCTTAAATTTTAAATATACCTACA [GTGCAC_negctrl_site492] | 6.6
57 | TATAAATTTTGTTTAGCACACACACCGACATACATA [CACACA_site9033] | 7.28
58 | TATATATATATATATGTGCACATATTTATATGTTTT | 9.47
59 | TTTTGTTTATTATGATTCAAAATGATTTTATCTTTG [TGCATGCA_negctrl_site425] | 6.71
60 | TATTATTATTTTATGGTGCAAAAAAAAAAAAAAAAA | 10.6
61 | CATTTGCACCCGCACACACACATAAAAAGAAAAATA [CACACA_site4350] | 11.6
62 | TTATATTATTCGTGTGTGCACGATATTTCATAATTG [GTGCAC_site9767] | 8.96
63 | AGGAGGATATTACACAGTACCCAGGAAATCTACGGA [XGTACX_site4878] | 6.82
64 | ATTTTTTTATTTTGTGCACACACATAAAAATATATA [CACACA_site762] | 9.99
65 | CCATATTTCATTAATGAACACACAAAGAGGTATATA [CACACA_site8431] | 7.11
66 | GAAAGAATAAAATAAACATGCAAATAAAACATAAAA [TGCATGCA_site471] | 7.2
67 | TTGATTTCATTTTAAGTGCATAACTAATATTATATA [GTGCAC_site9713] | 8.07
68 | TAAAAGAAATAAGGTGCACACATATACATATATATA [CACACA_site8037] | 11.8
69 | TGAAGGTCAGTTCACAGTACCCAGTAACTCTACGGA [XGTACX_site2554] | 6.62

Row | Sequence | gcPBM binding intensity (ln)
70 | CTGTATAAAACCAATGCATGTAAATATATTAATATA [TGCATGCA_site511] | 7.06
71 | CATATAATAAATAATTGTACTTGATATAATATTATG [XGTACX_site3562] | 6.91
72 | ATTTATTTATTTAGCTGTACATTTATACAGAACGAT [XGTACX_site3336] | 7
73 | TTTTTGTAAAATAAACGTACAAAACAATTGTTCATT [XGTACX_site6537] | 6.94
74 | TAGAAAAACATTACGTGTACCAAACATCCTAGCAAC [XGTACX_site4888] | 7.19
75 | TAATATATTATAAACACATGCACATTAATAATAACT [TGCATGCA_site708] | 9.16
76 | TGAACAGGTCATAATTTACACACTATATATTTTATT [CACACA_site8123] | 6.87
77 | ACTAATAATTTGTCGGTGCATAAAATTATTTTTATT [GTGCAC_site9840] | 10.7
78 | TGTATATAATCGAGTGCACACACAAAAAAAAAGTGA [CACACA_site8417] | 10.4
79 | AAAAAAAAAATTTTCGTGCACATAAGAAAATTTAAA [GTGCAC_site9788] | 9.36
80 | TGTTTTGTTGTGTATTGTACTAATATAAATATATAA [XGTACX_site1852] | 7.41
81 | TATGTGCACCCATATACACACACAAATACAATGATA [CACACA_site8295] | 12.3
82 | GGTAGAAAATCAGTTAAACACACACCGAAAAAAAAA [CACACA_site8934] | 7.24
83 | ACAAAATAATTGTTTACACACCCATTTGTAATTTTA [CACACA_site3615] | 6.88
84 | AAAGAAATATATACAAAAATATGAACAATTTATTAT [XGTACX_negctrl_site78] | 6.81
85 | ATGGCATAAATATATGCACACACAAAAAAAAAAAAA [CACACA_site7902] | 7.06
86 | TTTTATTCCTTCTTTGCACACGTTTAAAAATATATA [CACACA_site2899] | 8.04
87 | AATTTATAAATAATTAATTTGATAAATTATAAAGGG [GTGCAC_negctrl_site544] | 7.02
88 | AATAATAATAGAAACACACACACATTTTTAAGAATA [CACACA_site6692] | 6.74
89 | ATATATATATAATAAGTGCAAAAAAAAGAAAAAAAT | 8.48
90 | CTATTTAAAATTTGAACACACATTATTTATTTTAAA [CACACA_site3114] | 6.9
91 | AATATATAGAGAGATATGCACACTGTATGAATGCAC [CACACA_site2677] | 10.3
